From publication PMC4336329 (PLoS ONE, 2015)
The whole screen tested about 310,000 compounds, of which about 14,000 (4.5%) showed an effect of 50% or more. The effect is printed as a negative number. The list comes from a sample in which strong results are over-represented; it also holds similar structures and randomly drawn compounds.

The compounds below were run against human ether-à-go-go-related gene (hERG) potassium channel (human, UniProt Q12809) (assay: primary screen, population patch clamp on CHO cells stably expressing hERG; higher = less effect of the substance).
Chain of human ether-à-go-go-related gene (hERG) potassium channel (Q12809 whole entry, looked up): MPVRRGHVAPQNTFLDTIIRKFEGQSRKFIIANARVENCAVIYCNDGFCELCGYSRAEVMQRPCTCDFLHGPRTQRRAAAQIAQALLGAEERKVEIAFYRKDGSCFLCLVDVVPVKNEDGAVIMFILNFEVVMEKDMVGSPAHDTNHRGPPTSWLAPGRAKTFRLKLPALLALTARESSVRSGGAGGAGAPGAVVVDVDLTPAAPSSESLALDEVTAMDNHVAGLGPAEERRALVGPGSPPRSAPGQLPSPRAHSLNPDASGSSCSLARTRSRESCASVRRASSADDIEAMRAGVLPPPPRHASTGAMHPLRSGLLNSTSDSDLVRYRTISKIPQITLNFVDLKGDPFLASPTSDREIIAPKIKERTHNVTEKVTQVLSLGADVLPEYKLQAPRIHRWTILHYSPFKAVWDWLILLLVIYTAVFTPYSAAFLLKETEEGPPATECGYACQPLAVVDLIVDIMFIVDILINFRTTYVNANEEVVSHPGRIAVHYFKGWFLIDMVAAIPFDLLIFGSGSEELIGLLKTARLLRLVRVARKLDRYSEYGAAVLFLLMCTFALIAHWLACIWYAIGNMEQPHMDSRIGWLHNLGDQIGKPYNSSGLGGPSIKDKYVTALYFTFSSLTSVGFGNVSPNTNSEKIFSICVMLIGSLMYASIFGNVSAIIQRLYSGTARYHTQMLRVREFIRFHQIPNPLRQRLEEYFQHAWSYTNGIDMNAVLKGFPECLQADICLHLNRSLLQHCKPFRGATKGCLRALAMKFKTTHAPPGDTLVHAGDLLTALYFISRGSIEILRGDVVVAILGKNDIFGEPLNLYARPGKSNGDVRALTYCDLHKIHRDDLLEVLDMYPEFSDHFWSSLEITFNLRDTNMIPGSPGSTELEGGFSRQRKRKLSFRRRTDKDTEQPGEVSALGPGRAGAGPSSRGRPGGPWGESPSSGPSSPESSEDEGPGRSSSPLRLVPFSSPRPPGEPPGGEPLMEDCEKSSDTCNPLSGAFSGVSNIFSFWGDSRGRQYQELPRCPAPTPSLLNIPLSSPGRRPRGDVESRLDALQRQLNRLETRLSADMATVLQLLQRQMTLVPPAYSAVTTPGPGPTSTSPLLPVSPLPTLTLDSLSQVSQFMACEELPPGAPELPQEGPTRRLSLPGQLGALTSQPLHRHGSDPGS
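Also: peak tail current of the secondary pulse compared with the same well before compound.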

| SMILES | hERG current change (%, negative = inhibition) at 10uM [%] |
| --- | --- |
| CC(C)(Oc1ccc(Cl)cc1)C(=O)NCC(c1ccco1)N1CCCCC1 (stereo not shown) | -20.2 |
| Cc1nn(Cc2ccccc2)c(C)c1/C=N/NC(=O)c1ccncc1 | -46.4 |
| C[C@H]1CCC(=O)N([C@H](CSc2ccccc2)Cc2ccccc2)CC1 | -37 |
| O=C(NC(=S)N1CCN(c2ccc([N+](=O)[O-])cc2)CC1)c1ccccc1Cl | -39.8 |
| O=C(NCCN1CCOCC1)c1cc2ccccc2oc1=O | -1.87 |
| NC(=O)c1ccccc1NC(=O)CSc1cn[nH]n1 | 13.2 |
| O=C(Nc1ccc2c(c1)CCC2)C1CCCN(c2ncccn2)C1 (stereo not shown) | -2.53 |
| C=CCn1c(SCC(=O)Nc2c(C)n(C)n(-c3ccccc3)c2=O)nc2ccccc2c1=O | -32.9 |
| CCCC1(CCC)NC(=O)N(CC(=O)c2cc(C)n(-c3ccc4c(c3)OCO4)c2C)C1=O | 5.65 |
| CCOc1ccc(CN2CCNC(=O)C2CC(=O)NC2CCOCC2)cc1 (stereo not shown) | -44.7 |
| CCOC(=O)C1(CCOc2ccccc2)CCN(Cc2ccc(-n3cccn3)cc2)CC1 | -84.1 |
| COc1ccc(CCNC(=O)c2ccccc2OCc2c(C)noc2C)cc1 | -26.4 |
| O=C1CN(C(=O)CCN2CCOCC2)C(c2ccccc2)c2cc(Br)ccc2N1 (stereo not shown) | -60.5 |
| Cc1ccc(CCNC(=O)c2ccc3nc4ccc(Cl)cc4c(=O)n3c2)cc1 | 20.4 |
| O=C(NCC(=O)N(c1ccc(F)cc1)C(C(=O)NC1CCCC1)c1cccnc1)c1cccs1 (stereo not shown) | 7.21 |
| COc1ccccc1C(=O)NCCC(=O)N(C)CC(=O)Nc1ccc(C)cc1 | 7.91 |
| CC(C)Oc1cccc(C(=O)C2CCCN(Cc3ccc(Oc4ncccn4)cc3)C2)c1 (stereo not shown) | -62.6 |
| COc1ccc(-[n+]2c(C)cc(/C=C3\Sc4ccccc4N3C)cc2C)cc1.[I-] | -60.2 |
| Cc1ccc(S(=O)(=O)N2CCCN(C(=O)CNC(=O)c3cccc(C)c3)CC2)cc1 | -54.3 |
| Cc1ccccc1NC(=O)Cn1nnc(S(=O)(=O)c2ccc(C(C)(C)C)cc2)c1N | 4.35 |
| COc1ccccc1C1CCN(c2cc(O)ccc2[N+](=O)[O-])CC1 | 4.65 |
| Cc1ccccc1OCC(O)Cn1c(=N)n(CCN2CCOCC2)c2ccccc21.Cl (stereo not shown) | -61.5 |
| O=C(CN1CCOc2ccccc21)NCc1cccs1 | 8.26 |
| O=C(COC(=O)c1ccc2ncsc2c1)Nc1cccc(Cl)c1 | 2.07 |
| CCN(CC(=O)NC(=O)NCc1ccccc1)Cc1nc2ccccc2c(=O)[nH]1 | -12.9 |

| SMILES | hERG current change (%, negative = inhibition) at 10uM [%] |
| --- | --- |
| O=C(CCc1ccccc1)Nc1ccc(S(=O)(=O)N2CCOCC2)cc1 | -28.1 |
| N#Cc1ccc(OCC(=O)N2CCN(S(=O)(=O)c3ccc(Cl)s3)CC2)cc1 | -69.5 |
| COc1ccc(/C(N)=N/OC(=O)c2ccc(C)c([N+](=O)[O-])c2)cc1 | -6.61 |
| COc1ccc(NC(=O)c2nnn(CC(=O)Nc3ccccc3OC)c2N)c(OC)c1 | 0.272 |
| CCOc1ncccc1C(=O)Nc1ccc(S(=O)(=O)Nc2nc(C)cc(C)n2)cc1 | 2.16 |
| CC(C)(CNC(=O)COc1ccccc1Cc1ccccc1)N1CCOCC1 | -55.6 |
| Cc1ccccc1S(=O)(=O)Cc1ccc(C(=O)NC2CCCCCC2)o1 | -31.9 |
| COc1ccccc1C(=O)NCCC(=O)NCC(c1ccccc1OC)N1CCCC1 (stereo not shown) | 29.8 |
| Cn1c(Cc2cccc3ccccc23)nnc1SCC(=O)N1CCN(c2cccc(Cl)c2)CC1 | -25.7 |
| COc1ccc(C(CNC(=O)C(C)(C)Oc2ccc(Cl)cc2)N2CCCC2)cc1 (stereo not shown) | -50.1 |
| O=C(/C=C/c1cn(-c2ccccc2)nc1-c1cccnc1)N1CCCCC1 | -49.7 |
| CC1CCCC(C)N1CCCNC(=O)c1ccc2c(c1)NC(=O)c1ccccc1S2 (stereo not shown) | 4.54 |
| CCN(c1ccccc1)S(=O)(=O)c1ccc(Oc2ccc([N+](=O)[O-])cc2)nc1 | -21 |
| COc1ccc(C2c3ccc4ccccc4c3Oc3ncn(CCN(C)C)c(=N)c32)cc1 (stereo not shown) | -77.2 |
| NC(=O)CN1CCN(CCN2C(=O)c3cccc4cccc(c34)C2=O)CC1 | -5.61 |
| CCOC(=O)c1c(NC(=O)CN2CCOCC2)sc2c1CCCC2=O | -6.33 |
| Cc1nc2cc(NC(=O)CS(=O)(=O)c3ccc(F)cc3)ccc2s1 | -55.8 |
| Cc1ccc(C(=O)N/C(=C\c2ccc(-c3cccc([N+](=O)[O-])c3)o2)C(=O)NCCCN2CCOCC2)cc1 | -74.9 |
| Cc1ccc2c(c1)nnn2C1CCN(CC(=O)NCCc2ccccc2)CC1 | -50.4 |
| COCCCN1CCN(c2nnc3n2-c2sc(Br)cc2C(c2ccccc2Cl)=NC3)CC1.CS(=O)(=O)O | -47.7 |
| Cc1ccc(N2OC3C(=O)NC(=O)C3C2c2ccco2)cc1 (stereo not shown) | 7.89 |
| CCN(CC)C(=O)C1CCC(CNS(=O)(=O)c2cccc3cccnc23)CC1 (stereo not shown) | 4.52 |
| O=C1NC(Nc2nc3ccccc3s2)(C(F)(F)F)C(=O)N1C1CCCCC1 (stereo not shown) | -6.17 |
| Brc1ccc(-n2cc(-c3ccccc3)c3c(NN4CCOCC4)ncnc32)cc1 | -15.7 |
| O=C(CN1CCCCCC1)Nc1ccc(F)c(F)c1.O=C(O)C(=O)O | -22.4 |

| SMILES | hERG current change (%, negative = inhibition) at 10uM [%] |
| --- | --- |
| O=C(NC1CCCC1)C(c1cccnc1)N(C(=O)c1csnn1)C1CC1 (stereo not shown) | 4.97 |
| COc1cccc2cc(C(C)N(CCCN3CCOCC3)C(=S)Nc3ccccc3C)oc12 (stereo not shown) | -7.78 |
| COC(=O)c1cc(C)nc2c1C(=O)C(=O)C=C2N1CCOCC1 | -2.1 |
| Cc1ccc(CS(=O)Cc2ccc(C(=O)NCc3ccccc3)o2)cc1 (stereo not shown) | 11 |
| O=S(=O)(c1cccc(C(F)(F)F)c1)N(CCCN1CCOCC1)Cc1cccs1 | -74.9 |
| CCN(Cc1ccccc1)Cc1c(C)[nH]c2c(C)c(C)ccc2c1=O | -40.6 |
| COc1ccc(NC2c3ncccc3C(=O)N2Cc2cccs2)cc1 (stereo not shown) | -18.4 |
| COc1ccc(O)c(CN2CCCC(N3CCN(c4ccccc4OC)CC3)C2)c1 (stereo not shown) | -11 |
| Br.C=CCN1CCc2cc(O)c(O)cc2C(c2ccccc2)C1 (stereo not shown) | -23.9 |
| COc1cc2cc(CN(CCc3cccc(C)c3)C(=S)NCCCN(C)C)c(=O)[nH]c2cc1OC | -1.74 |
| Cc1csc(C(C)NC(=O)c2ccc(OC3CCN(CCc4ccccc4)CC3)cc2)n1 (stereo not shown) | -66.2 |
| O=[n+]1c2c(n([O-])c3cc(F)c(F)cc31)CCCC2 | 10.2 |
| COc1ccc(CN(C)C(=O)C2CCN(C(=O)Nc3ccccc3)CC2)cc1OC | -1.53 |
| Cn1c(=O)c2c(nc(SCCN3CCOCC3)n2C)n(C)c1=O | 16.9 |
| Cc1ccc(S(=O)(=O)NCC(=O)N(CC2CCCO2)C(C(=O)NC2CCCC2)C(C)C)cc1 (stereo not shown) | -1.47 |
| COc1ccc(Cn2c(SCc3ccc(C)cc3)nc3cc(OC)c(OC)cc3c2=N)cc1Cl | 14.6 |
| Cn1ncc2c(Nc3ccc(Cl)c(Cl)c3)ncnc21 | 14.5 |
| CN(C)CCCN(C(=O)c1ccc(S(=O)(=O)N(C)Cc2ccccc2)cc1)c1nc2cc3c(cc2s1)OCO3.Cl | -51.7 |
| CCOC(=O)c1ccc(NC(=O)C2CCN(S(=O)(=O)c3c(C)nn(C)c3C)CC2)cc1 | -28.3 |
| COc1cc(/C=N/N2CCCCC2)cc([N+](=O)[O-])c1O | 20.8 |
| c1ccc(CSc2nnc(-c3cccs3)n2Cc2ccco2)cc1 | -46.8 |
| COc1cccc(C2=CC(c3ccccc3)n3ncnc3N2)c1 (stereo not shown) | -2.39 |
| CCOC(=O)c1sc(=S)n(-c2cccc(OC)c2)c1N | -7.09 |
| COc1cc(/C=C(/C#N)c2nc3ccccc3[nH]2)ccc1OC(=O)c1ccco1 | -6.24 |
| COc1ccc2cc(CN(CC3CCCO3)S(=O)(=O)c3ccc(C(C)=O)cc3)c(=O)[nH]c2c1 (stereo not shown) | -11.4 |

| SMILES | hERG current change (%, negative = inhibition) at 10uM [%] |
| --- | --- |
| O=C(c1ccccn1)N(Cc1ccco1)C1(C(=O)NC2CCCCC2)CCCCC1 | 10.9 |
| O=C1CCC(=O)N1c1ccc(-c2nc3ccccc3s2)cc1 | 16 |
| O=C(N/N=C\c1cccc(F)c1)c1ccc(-c2ccccc2)cc1 | 27 |
| OC(COC1CCCCC1)CN1CCN(c2ccccc2)CC1 (stereo not shown) | -29.8 |
| Cl.OC(COc1ccc2c(c1)OCO2)CN1CCN(c2ccc(F)cc2)CC1 (stereo not shown) | -66.1 |
| CCn1c(Cc2ccccc2)nnc1SCc1ccc([N+](=O)[O-])cc1 | -57.1 |
| COc1ccc(-c2cnc3n2CCCCC3)cc1 | -33.1 |
| O=C(O)CCCNC(=O)Cc1ccccc1 | 5.08 |
| COc1ccc(N2CCN(C(=O)c3ccc4c(c3)CCN4S(=O)(=O)c3ccccc3)CC2)cc1 | -23.2 |
| Cc1cccc(C(=O)N(NC(=O)Oc2ccccc2)C(C)(C)C)c1 | -13 |
| O=C(c1ccc2ccccc2c1)N1CCN(S(=O)(=O)/C=C/c2ccccc2)CC1 | -31.9 |
| CNc1ccc(Br)cc(C(=O)/C=C/c2cccc(OC)c2)c1=O | -1.19 |
| CCN(CC)S(=O)(=O)c1cccc(C(=O)Oc2cccnc2)c1 | -8.07 |
| CCOC(=O)Cn1c(=NC(=O)c2cccs2)sc2cc(C(=O)OC)ccc21 | 17.4 |
| COc1ccc(N2CCN(c3nc(=S)n(-c4ccccc4)c(C)c3C(C)=O)CC2)cc1 | -9.97 |
| C=CCc1cccc(/C=N/NC(=O)c2ccccc2OC)c1O | 14.1 |
| Cc1cc(C)c2c3c(oc2n1)C(=O)N(c1cccc(Cl)c1)CC(=O)N3 | 1.82 |
| N#CC1=C(N)OC2=C(C(=O)CC(c3ccco3)C2)C1c1ccc(OCc2c(F)cccc2Cl)cc1 (stereo not shown) | -1.84 |
| O=C(CN1CCN(c2ccccc2)CC1)N1N=CCC1c1ccccc1 (stereo not shown) | 5.51 |
| CC(C)(C)NC(=O)COc1ccc(CNc2ccc3[nH]c(=O)[nH]c3c2)cc1 | -1.87 |
| Cc1ccc(C(=O)NC(=S)N2CCN(C)CC2)cc1 | -1.37 |
| CSCCC(NC(=O)c1ccc(Cl)cc1Cl)C(=O)NNC(=O)c1csc(N2CCOCC2)n1 (stereo not shown) | -56.8 |
